Here are results for 15 molecules from PubChem BioAssay (NCATS).

One assay concerns HEK293. The experiment in a line: Cytotoxic Profiling of Annotated Libraries Using Quantitative High-Throughput Screening (AID 1296008). The conditions noted are these: Five cell lines viability, CellTiter-Glo ATP luminescence, 48-72 h; max response: stronger effect = lower value. In outline:
(§1)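 Cytotoxicity was measured as CellTiter-Glo ATP luminescence, read after 10 min at room temperature. Compound treatment of the cells lasted 48 or 72 hr at 37 degrees Celsius in a qHTS format.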
A general note: In ATP-based viability assays light output follows the ATP content of the culture.

Assay [1] relates to HaCat. The description is as above. The conditions noted are these: Five cell lines viability, CellTiter-Glo ATP luminescence, 48-72 h; max response: stronger effect = lower value. In outline: as §1
The subject of a further assay is KB-3-1. Described as above. The conditions noted are these: Five cell lines viability, CellTiter-Glo ATP luminescence, 48-72 h; max response: stronger effect = lower value. The procedure, abridged: as §1
In a further assay the test system is NIH3T3. Described as above. The following applies: Five cell lines viability, CellTiter-Glo ATP luminescence, 48-72 h; max response: stronger effect = lower value. In outline: as §1
The test system of a further assay is MKL-1. The experiment in a line: qHTS assay to identify novel small-molecules to repurpose for Merkel cell carcinoma treatment (AID 1296009). The conditions noted are these: MCC and control cell lines, CellTiter-Glo viability, 72 h; series mostly up to 46 µM. The procedure, abridged:
(§2)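 Cell viability, measured as CellTiter-Glo luminescence, was normalized between DMSO and no-cell wells. The cells had been exposed to 8- or 11-point compound dilutions for 72 hr at 37 degree celsius.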

In a further assay the test system is MKL-2. The description is as above. The conditions noted are these: MCC and control cell lines, CellTiter-Glo viability, 72 h; series mostly up to 46 µM. The procedure, abridged:
as §2

Assay [2] relates to HACAT. The assay is described as above. The following applies: MCC and control cell lines, CellTiter-Glo viability, 72 h; at 44.8 µM (top of the series) unless noted. The procedure, abridged: as §2
The subject of the next assay is MCC-13. Described as above. The conditions noted are these: MCC and control cell lines, CellTiter-Glo viability, 72 h; series mostly up to 46 µM. The procedure, abridged: as §2
The test system of another assay is MCC-26. The description is as above. The conditions noted are these: MCC and control cell lines, CellTiter-Glo viability, 72 h; series mostly up to 46 µM. In outline: as §2
In a further assay the test system is HEK293T. The description is as above. The following applies: MCC and control cell lines, CellTiter-Glo viability, 72 h; at 44.8 µM (top of the series). In outline:
as §2

Structures are written as SMILES. “And” between values parts separate entries of the source, which are not always exact repeats. Equal values may be shown once. Results filed as inconclusive are left out. More than one record can exist for a structure, and the calls need not agree. The source made the active and inactive calls. Calls follow the shape of the dose curve; as a rule, active = well fitted inhibition curve with a large enough effect; inconclusive = small, poorly fitted or top-dose-only effect; inactive = flat fitted curve, though single readings scatter.
% is scaled to controls: 0 for no effect and ±100 for the full control effect; potency is read from the fitted curve at half-maximal effect.
Also: nearly all actives have a fitted effect of over 60% in size.

Consider `Cn1cnc2c(F)c(Nc3ccc(Br)cc3Cl)c(C(=O)NOCCO)cc21`, for which the Potency in the assay on HEK293 is 1.32 µM (active); in the assay with HaCat [1], 1.48 µM (active); with KB-3-1, 9.35 µM (active); with NIH3T3, 4.18 µM (active). Further, the max response with HEK293 was -14.9% (inactive); with KB-3-1, -17.4% (inactive) and -1.76% (inactive). In addition, the Potency entry with MKL-1 and in the assay with MKL-2 was “inactive” each time.
Regarding `CNC[C@H](O)c1cccc(O)c1`, the max response with HEK293 is 1.65% (inactive) and -9.71% (inactive); with HaCat [1], -21.3% (inactive); in the assay on KB-3-1, 3.69% (inactive); in the assay with NIH3T3, 3.51% (inactive). Also, the call with HaCat [1], in the assay with KB-3-1, with NIH3T3 and in the assay on HACAT [2] was inactive. Moreover, the Potency result with MCC-13, with MCC-26, with MKL-1 and in the assay on MKL-2 was “inactive” each time.
Consider `CN(C)C(=O)c1ccc(S(=O)(=O)c2ccc(NC(=O)[C@@](C)(O)C(F)(F)F)c(Cl)c2)cc1`, for which the Potency in the assay with HEK293 is 3.72 µM (active). For the same molecule, the max response in the assay with HaCat [1] was -8.31% (inactive); in the assay on KB-3-1, -27.1% (inactive) and -22.5% (inactive). The molecule was called inactive in the assay with HaCat [1], with NIH3T3 and in the assay with HACAT [2]. Moreover, the Potency result in the assay with MCC-13, in the assay with MCC-26 and in the assay with MKL-1 was “inactive” throughout.
For `CNC(=O)c1ccc(C)c(-n2c(C)cc(OCc3ccc(F)cc3F)c(Br)c2=O)c1`, the Potency in the assay with HEK293 is 11.6 µM (active). The max response with HaCat [1] is -14.3% (inactive); in the assay on KB-3-1 it was -4.9% (inactive); with NIH3T3 it was 2.56% (inactive). The result in the assay with HaCat [1], in the assay with NIH3T3 and in the assay with HACAT [2] was inactive. In addition, the Potency result in the assay with MCC-13, in the assay with MCC-26 and with MKL-1 was “inactive” each time.
As for `O=C(O)CCc1ccc(NCc2cccc(Oc3ccccc3)c2)cc1`, the result in the assay with HEK293, in the assay with HaCat [1], in the assay with NIH3T3, in the assay on HACAT [2] and with HEK293T was inactive. Further, the max response with HaCat [1] was -7.54% (inactive); in the assay with KB-3-1 it was -3.52% (inactive) and 6.14% (inactive). Further, the Potency entry with MCC-26 was “inactive”. Besides, the activity change, negative = cytotoxicity in the assay on MKL-1 is -1.7% [at 0.00266 µM] (inactive).
Consider `NCCc1ccc(O)c(O)c1`, for which the max response with HEK293 was -42.9% (inactive); in the assay on HaCat [1], 2.7% (inactive); in the assay with KB-3-1 it was -3.12% (inactive) and 0.713% (inactive); in the assay on NIH3T3, 2.44% (inactive) and -9.95% (inactive). Besides, the molecule was called inactive with HaCat [1] and with HACAT [2]. Moreover, the Potency result in the assay on MCC-13 was “inactive and 5.31 µM (active)”; with MKL-1 it was “inactive and 23.7 µM (active)”; in the assay on MKL-2, 18.7 µM (active) and inactive. The Potency result in the assay on MCC-26 is “inactive”.
Turning to `C[C@H](NC(=O)Cc1cc(F)cc(F)c1)C(=O)N[C@@H]1C(=O)N(C)c2ccccc2-c2ccccc21`, the max response in the assay with HEK293 is -10.7% (inactive); in the assay with HaCat [1], -1.56% (inactive); in the assay with KB-3-1 it was 1.83% (inactive); in the assay with NIH3T3 it was -12.2% (inactive) and -1.62% (inactive). The call in the assay on HaCat [1], with KB-3-1 and in the assay with HACAT [2] was inactive. Moreover, the Potency entry in the assay on MCC-13 and in the assay on MKL-1 was “inactive” each time.
As to `CC(=O)Oc1ccccc1C(=O)O`, the max response was 1.6% (inactive) in the assay with HEK293; -12% (inactive) and 2.14% (inactive) with KB-3-1; 0.988% (inactive) and 3.48% (inactive) with NIH3T3. The result in the assay on HEK293, with HaCat [1], in the assay on HACAT [2] and in the assay with HEK293T was inactive. Also, the Potency result in the assay on MCC-13, in the assay on MCC-26, in the assay on MKL-1 and with MKL-2 was “inactive” each time.
As for `Cc1cnc(NC(=O)C2=C(O)c3ccccc3S(=O)(=O)N2C)s1`, the max response in the assay with HEK293 is -0.932% (inactive); in the assay with KB-3-1, -5.8% (inactive) and -11.4% (inactive) and -4.48% (inactive); in the assay on NIH3T3 it was -2.32% (inactive). The molecule was classed as inactive in the assay on HEK293, with HaCat [1], with NIH3T3, in the assay with HACAT [2] and in the assay with HEK293T. Further, the Potency entry in the assay on MCC-13, in the assay on MCC-26, in the assay with MKL-1 and with MKL-2 was “inactive” each time.
`NS(=O)(=O)c1cc2c(cc1Cl)NC=NS2(=O)=O`: the max response is -4.01% (inactive) and 0.386% (inactive) with HEK293; -11.6% (inactive) with HaCat [1]; -5.96% (inactive) with KB-3-1; 3.94% (inactive) in the assay with NIH3T3. The molecule was called inactive in the assay on HaCat [1], in the assay with KB-3-1, in the assay with NIH3T3 and in the assay on HACAT [2]. The Potency result in the assay on MCC-13, with MKL-1 and with MKL-2 was “inactive” in each case.
With `Cc1csc(NC(=O)c2sc3nc4c(c(C(F)(F)F)c3c2N)CCC4)n1`, the max response with HEK293 was -22.1% (inactive); in the assay with HaCat [1], -0.44% (inactive); with KB-3-1, 1.14% (inactive) and -9.3% (inactive); in the assay with NIH3T3 it was -3.35% (inactive) and -3.51% (inactive). Moreover, the result in the assay on HaCat [1] and with HACAT [2] was inactive. Also, the Potency entry with MCC-13, in the assay with MCC-26, with MKL-1 and in the assay with MKL-2 was “inactive” each time.
Turning to `CC(C[N+](C)(C)C)OC(N)=O` (stereo unspecified), the max response in the assay with HEK293 is 3.57% (inactive); with KB-3-1 it was 3.39% (inactive) and 7.21% (inactive). Besides, the call with HEK293, in the assay on HaCat [1], with NIH3T3, in the assay with HACAT [2] and in the assay on HEK293T was inactive. The Potency result in the assay with MCC-13, in the assay with MKL-1 and in the assay with MKL-2 was “inactive” in each case.
Consider `O=C(Nc1ccc(F)c(C(F)(F)F)c1)Nc1nnc(-c2ccncc2)s1`, for which the max response was -22.6% (inactive) and -26.4% (inactive) in the assay on HEK293; 2.71% (inactive) in the assay on HaCat [1]; -7.12% (inactive) and -14.7% (inactive) with KB-3-1; -1.83% (inactive) in the assay with NIH3T3. The molecule was called inactive with HaCat [1], in the assay on NIH3T3 and with HACAT [2]. The Potency entry in the assay on MCC-13, in the assay on MCC-26, with MKL-1 and with MKL-2 was “inactive” throughout.
With `CCCCNc1cc(C(=O)O)cc(S(N)(=O)=O)c1Oc1ccccc1`, the max response was 2.91% (inactive) in the assay with HEK293; 2.18% (inactive) with HaCat [1]; -8.24% (inactive) and 0.128% (inactive) with KB-3-1; 1.18% (inactive) in the assay with NIH3T3. For the same molecule, the call with HEK293, with HaCat [1], with NIH3T3, in the assay with HACAT [2] and in the assay on HEK293T was inactive. Besides, the Potency result in the assay on MCC-13, with MCC-26, with MKL-1 and with MKL-2 was “inactive” each time.
On to `NC(N)=NC(=O)c1nc(Cl)c(N)nc1N`, for which the max response in the assay on HEK293 is -13.2% (inactive) and 2.01% (inactive); in the assay on HaCat [1], -3.73% (inactive); in the assay on NIH3T3, -0.651% (inactive). Also, the result in the assay with HaCat [1], with KB-3-1, with NIH3T3 and with HACAT [2] was inactive. Moreover, the Potency result with MCC-13, in the assay with MCC-26, in the assay with MKL-1 and with MKL-2 was “inactive” throughout.
